# Data reported in PubChem BioAssay (NCI).
# This is part of a sample that, as a whole, favours compounds with a hit. Of some 83,000 tested, about 20% had one in any assay.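 In brief: 96-well plates, 48 h treatment, single concentration, percent growth endpoint.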 Values without a mark were called inactive. Active and inactive are the calls of the source. Rule for the calls: active = growth percent below 10; inactive = the rest.
# System: SNB-75 CNS
# Test: NCI-60 one-dose screen, 48 h (100 = growth as untreated, 0 = no growth, -100 = all killed)
# Details: 10 µM unless noted
row,SMILES,growth
1,Cc1cc2c(c(C)c1Cl)C(=O)/C(=C/c1ccco1)O2,76.7%
2,CN(C)CCNc1cc(-c2ccccc2)nc2ccccc12,-69.3% (active)
3,COc1ccc(CCN2CCC(CN(C)Cc3cnn(-c4ccccc4)c3)CC2)cc1,59.9%
4,COc1ccc(/C=C/C(=O)c2c(C)nc3ccccc3c2/C=C/c2ccccc2)cc1O,24.9%
5,Nc1n[nH]c2ccc([C@@H]3Nc4ccc5[nH]ncc5c4[C@H]4[C@H]5CCC(C5)[C@H]43)cc12,11.4%
6,O=c1c2cc(F)ccc2sc2c(NCCN3CCCC3)nc3ccccc3c12,77.6%
7,COc1ccc2sc(N(Cc3cccnc3)C(=O)c3ccc(C#N)cc3)nc2c1,74%
8,COC(=O)/C(CCC=C(C)C)=C1\[C@@H](OC(C)=O)C[C@@]2(C)[C@H]1C[C@@H](O)[C@H]1[C@@]3(C)CC[C@H](NC(=O)c4cnccn4)[C@@H](C)[C@@H]3CC[C@@]12C,86.3%
9,CCOc1ccc(Nc2ccnc3cc(Cl)ccc23)cc1,1.25% (active)
10,O=C(Nc1ccsc1C(=O)NC1CCCCC1)c1ccc(F)cc1,85.2%
11,CCn1c(-c2nonc2Nc2ccc(OC)cc2)nc2ccccc21,91.6%
12,COc1ccc(/C=C2\N=C(c3ccccc3)N(c3ccc(-c4nc5ccc(C)cc5s4)cc3)C2=O)cc1,69.9%
13,CSc1nc2c(c(=O)[nH]1)N=C1c3ccccc3C(=O)C1C(c1ccccc1)N2 (centres undefined),34.3%
14,CC1(C)CC2(C)OC2C2(C1)N=NC(=Nc1ccccc1)O2 (centres undefined),84.8%
15,COC(=O)/C(=C\c1c(-c2ccccc2)[nH]c2ccccc12)S(C)(=O)=O,-4.33% (active)
16,O=C(NN1C(=O)CSC1c1ccc(Cl)cc1)c1[nH]c2ccc(F)cc2c1-c1ccccc1 (centres undefined),59.2%
17,CC(=O)n1cc(-c2c[nH]c3ccccc23)c(-c2ccc(Cl)cc2)n1,80.9%
18,O=C(N/N=C/c1ccccc1Cl)C(=O)Nc1cccc(C(F)(F)F)c1,116%
19,COc1cccc2cc(N(C)c3nc(C)nc4ccsc34)ccc12,36%
20,O=C(Cn1cc(COc2ncnc3c2cnn3-c2ccccc2)nn1)Nc1cccc2ccccc12,74.9%

row,SMILES,growth
1,CCC1=C[C@]2(C3CC(=O)N(c4ccccc4)C3=O)CC(C(C)(C)C)C[C@@H]2[C@@H]2C(=O)N(c3ccccc3)C(=O)[C@H]12 (some centres undefined),66.3%
2,CCCN1CCN(c2ccc3nc(-c4ccc5nc(-c6cc(OC)ccc6OC)[nH]c5c4)[nH]c3c2)CC1,90.9%
3,COc1ccc2c(c1)C=C1CSCC3=Cc4cc(OC)ccc4OC13O2,23.9%
4,COc1ccc(-c2nc(-c3ccccn3)c(-c3ccccn3)n2CC(C)C)cc1OC1CCCC1,20.5%
5,CCN1C(=O)N(CC)C2C1NC(=S)N2/N=C/C=C/c1ccccc1OC (centres undefined),44.8%
6,O=C(c1nc2ccccc2[nH]1)C1C(c2ccc([N+](=O)[O-])cc2)C2CC3CCCCC3N2[C@@]12C(=O)Nc1cc(Cl)ccc12 (some centres undefined),27.4%
7,COc1cc(-c2c3c(c(Br)n2Cc2ccccc2)-c2nc(N)sc2CC3)cc(OC)c1OC,73.7%
8,Cn1c(C(=O)c2cccc3ccccc23)nc2ccccc21,38.9%
9,C1=CC2(C=C1)OC21CCC2(C=CC3(C2)OC3C2CCCCC2)CC1 (centres undefined),94.2%
10,O=C1/C=C/[C@@H](O)[C@@H]2C[C@@H](O)C[C@H]2/C=C/CCCCO1,29.7%
11,CS(=O)(=O)Nc1ccc(C(=O)NC(C(=O)NO)c2ccc(-c3cccc(F)c3)cc2)cc1 (centres undefined),24.8%
12,CCN1CCN(c2cc(C)c3cc(NC(=O)c4ccc(OC)c(OC)c4)ccc3n2)CC1,66.9%
13,Cc1ccc(OCCCCCCNCCO)c(C)c1,31.1%
14,CCOc1ccc2nc(C)cc(Nc3ccc(Br)cc3)c2c1,89.7%
15,Cn1c2c(c(=O)[nH]c1=O)NC1=C(C(=O)c3ccccc31)C1(C=C(O)c3ccccc31)N2 (centres undefined),92.1%
16,CC(C)(C)c1ccc(C2CC(=O)C3=C(C2)Nc2ccccc2N(C(=O)c2ccccc2Cl)C3c2ccc(F)cc2)cc1 (centres undefined),66.4%
17,Oc1ccc(-c2nc(-c3ccc4oc5ccc(-c6[nH]c(-c7ccc(O)cc7)nc6-c6ccccc6)cc5c4c3)c(-c3ccccc3)[nH]2)cc1,39.2%
18,CN(CCc1ccccc1)C(=S)N(C(=O)c1ccc([N+](=O)[O-])cc1)c1ccc(Cl)cc1,97.2%
19,Nc1no[n+]([O-])c1-c1nnc2c(n1)-c1ccccc1C2=O,95%
